In all, about 400,000 compounds went through this assay and about 2,100 (0.53%) were called active. Inconclusive results (about 14%) are left out. The rule behind the calls is not given here. The list comes from a sample in which actives are over-represented; it also holds similar structures and randomly drawn compounds.

Sequence of Ataxin-2 (Homo sapiens) (Q99700 whole entry): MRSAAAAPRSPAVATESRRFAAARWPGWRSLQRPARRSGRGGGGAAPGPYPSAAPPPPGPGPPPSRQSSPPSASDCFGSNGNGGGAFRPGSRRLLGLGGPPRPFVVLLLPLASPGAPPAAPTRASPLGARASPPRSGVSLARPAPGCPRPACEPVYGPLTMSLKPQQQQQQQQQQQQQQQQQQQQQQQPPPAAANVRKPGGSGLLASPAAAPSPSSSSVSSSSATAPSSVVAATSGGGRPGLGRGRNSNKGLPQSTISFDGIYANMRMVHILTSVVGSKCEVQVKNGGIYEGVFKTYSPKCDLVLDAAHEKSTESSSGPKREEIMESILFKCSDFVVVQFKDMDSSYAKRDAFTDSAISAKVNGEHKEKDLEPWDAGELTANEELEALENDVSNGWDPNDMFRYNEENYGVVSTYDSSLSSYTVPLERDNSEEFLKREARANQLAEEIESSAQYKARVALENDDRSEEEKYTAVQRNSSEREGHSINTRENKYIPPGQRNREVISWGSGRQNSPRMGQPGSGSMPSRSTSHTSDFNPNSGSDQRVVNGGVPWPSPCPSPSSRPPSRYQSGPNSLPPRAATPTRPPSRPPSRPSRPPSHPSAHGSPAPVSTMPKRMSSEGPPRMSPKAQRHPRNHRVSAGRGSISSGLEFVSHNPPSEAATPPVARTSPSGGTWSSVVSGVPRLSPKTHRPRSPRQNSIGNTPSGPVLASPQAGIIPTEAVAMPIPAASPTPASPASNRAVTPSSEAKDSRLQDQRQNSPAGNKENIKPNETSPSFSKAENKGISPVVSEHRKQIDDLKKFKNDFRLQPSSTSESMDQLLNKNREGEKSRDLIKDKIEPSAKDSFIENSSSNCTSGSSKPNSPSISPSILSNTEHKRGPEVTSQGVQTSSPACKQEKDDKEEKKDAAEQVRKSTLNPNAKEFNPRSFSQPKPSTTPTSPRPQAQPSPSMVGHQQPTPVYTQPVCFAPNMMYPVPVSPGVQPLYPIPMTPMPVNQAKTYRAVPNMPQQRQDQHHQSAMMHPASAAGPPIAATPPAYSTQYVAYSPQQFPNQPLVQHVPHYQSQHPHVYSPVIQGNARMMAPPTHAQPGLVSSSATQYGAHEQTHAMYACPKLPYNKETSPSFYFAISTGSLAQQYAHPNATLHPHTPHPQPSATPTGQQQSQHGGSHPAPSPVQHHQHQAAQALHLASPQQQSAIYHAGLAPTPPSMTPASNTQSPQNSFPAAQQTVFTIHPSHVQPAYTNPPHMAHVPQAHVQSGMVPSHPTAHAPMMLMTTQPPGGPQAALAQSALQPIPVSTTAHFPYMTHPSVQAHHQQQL

The experiment concerns the target Ataxin-2 (Homo sapiens) (UniProt Q99700). Nature of the experiment: qHTS for Inhibitors of ATXN expression. Format: functional. (qHTS replaces the single test concentration by a dilution series.)
Regarding `COC(=O)Cc1c(C)c2cc3c(c(C)c2oc1=O)OCN(CCc1ccccc1F)C3`, the Potency entry was “inactive”. Take `COc1ccc(CN(C)Cc2c(O)ccc3cc(Br)ccc23)cc1OC`: the Potency entry is “inactive”. The entry for `CCCOC(=O)c1ccc(Oc2coc3c(CN(CC)CC)c(O)ccc3c2=O)cc1` is “inactive”; for `CC(=O)Nc1ccc(NC(=O)CSc2ccc3nnc(CCNC(=O)c4ccccc4)n3n2)cc1` it is “inactive”; for `CCN(CCCNC(=O)c1cc(Nc2ccc(OC)cc2)nc2ccccc12)c1cccc(C)c1` it is “inactive”. In the case of `CC(NC(=O)c1cc2c(=O)n3ccccc3nc2n(C(C)C)c1=N)c1ccccc1` (stereo not drawn), the Potency result is “inactive”. In the case of `CN(C)c1ccc(/C=C/c2nc3ccccc3s2)cc1` it was “inactive”; in that of `CC(=O)c1cccc(S(=O)(=O)N2CCC(C(=O)Nc3cccc(C(=O)NC4CC4)c3)CC2)c1`, “inactive”.

For the molecule `O=C(COc1ccccc1F)NCc1ccc(-n2cccc2)cc1`, the Potency result is “inactive”. The entry for `COc1ccccc1/C=C1\SC(=S)N(CCC(=O)NC2=NCCS2)C1=O` is “inactive”; for `CC(=O)Nc1ccc(NC(=O)C(C)OC(=O)c2ccccc2C(=O)c2ccc(Cl)c([N+](=O)[O-])c2)cc1` (stereo not drawn) it is 39.8 µM (active); for `Cc1nc(NN)c2c3c(sc2n1)COC(C)(C)C3` it is “inactive”. Turning to `O=[N+]([O-])c1cccc(Nc2c3ccccc3nc3ccccc23)c1`, the Potency result is “inactive”.

With `COc1ccc(OC)c(/C=C2/Sc3ccccc3C2=O)c1`, the Potency result is “inactive”. With `CC(=O)Nc1ccc(O)c(-c2nc3ccccc3s2)c1`, the Potency entry is “inactive”. Take `CC(C)c1cc(C(=O)N/N=C/C(Br)=C/c2ccccc2)[nH]n1`: the Potency is 31.6 µM (active). For `O=C(N/N=C/c1cc2c3c(c1O)CCCN3CCC2)c1ccccc1O`, the Potency entry was “inactive”. In the case of `Nc1c(C(=O)N2CCCC2)sc2nc(-c3ccccc3)ccc12` it was “inactive”. For the molecule `O=C(Nc1ccc(Nc2ccncc2)cc1)c1ccc(Nc2ccnc3ccc([N+](=O)[O-])cc23)cc1[N+](=O)[O-]`, the Potency was 39.8 µM (active). For the molecule `COc1cc(OC)cc(C(=O)NCCCCNC(=O)c2cc(OC)cc(OC)c2)c1`, the Potency result was “inactive”. With `OC(c1ccccc1)(c1ccccc1)C1CCN(CCCOc2cccc(OC(F)(F)F)c2)CC1`, the Potency was 35.5 µM (active). In the case of `O=C(CCS(=O)(=O)c1ccccc1)N(CCCN1CCOCC1)c1nc2c(F)cccc2s1`, the Potency was 31.6 µM (active).

Regarding `Cc1ccc(S(=O)(=O)N(CC(O)Cn2c3ccccc3c3ccccc32)c2cccc(C(=O)NCCO)c2)cc1` (stereo not drawn), the Potency is 35.5 µM (active).

For `COc1ccccc1-c1cc(C(=O)Nc2cc(C)n(Cc3ccc(Cl)cc3)n2)no1`, the Potency is 28.2 µM (active).

Consider `Cc1cc(O)cc2c1C(=O)/C(=C/c1ccco1)O2`, for which the Potency result was “inactive”. Turning to `Cn1nc(-c2ccccc2)c2nc3ccccc3nc21`, the Potency entry was “inactive”.

`CC(C)(C)C(=O)NC(=S)NNC(=O)c1sc2ccccc2c1Cl`: the Potency is 31.6 µM (active). The entry for `Cc1ncc(CO)c(/C=N/NC(=O)c2ccccc2Br)c1O` is “inactive”; for `C/C(=N/OC(=O)C1CC1)c1cc(-c2ccc(Cl)cc2)no1` it is “inactive”. In the case of `Cc1ccc2c(CNCc3ccc(C)o3)c(C(=O)O)n(Cc3ccc(F)cc3)c2c1` it was 35.5 µM (active). The entry for `CCOc1ccc(-n2cc(C(=O)c3cc(Cl)ccc3O)cc(C#N)c2=O)cc1` is “inactive”; for `CCN(CC)c1ccc(/C=N/NC(=O)c2cccc(S(=O)(=O)Nc3ccccc3OC)c2)c(O)c1` it is “inactive”; for `O=C(Cc1cccc2ccccc12)Nc1ccc(Br)cc1C(=O)O` it is “inactive”. In the case of `C[C@H]1CCC[C@]2(C)C[C@H]3OC(=O)C(CN4CCCCCC4)[C@H]3C=C12` (stereo partly drawn), the Potency is 39.8 µM (active). As for `Brc1cccc(OCCN2CCc3ccccc3C2)c1`, the Potency entry is “inactive”.

For the molecule `COc1ccc(C(=O)c2sc3nc(-c4ccccc4)ccc3c2N)cc1`, the Potency result is “inactive”. Turning to `O=C(N/N=C/c1ccc(-c2ccc([N+](=O)[O-])cc2)o1)C(O)c1ccccc1` (stereo not drawn), the Potency result is “inactive”.

On to `Clc1cccc(CSc2ccc(-c3ccco3)nn2)c1`, for which the Potency entry was “inactive”.

As for `Cc1ccc(C(=O)Nc2cccc(-c3nc(CNC(=O)c4ccc5ccccc5n4)c(C)o3)c2)s1`, the Potency result is “inactive”. `COc1ccc(C2CC(c3ccccc3)=NN2C(=O)c2ccc(Cl)c([N+](=O)[O-])c2)cc1` (stereo not drawn): the Potency was 31.6 µM (active). For `Cn1/c(=N/N=C/c2ccccn2)sc2ccccc21`, the Potency result is “inactive”. With `O=C1NC[C@@H](c2ccccc2)OC(=O)[C@@H](Cc2ccc(F)cc2)CC/C=C/C[C@H]1CC(=O)N(CCO)Cc1ccccc1`, the Potency was 28.2 µM (active).

In the case of `CCCCn1nc(NC(=O)c2cccs2)c2cc3ccccc3nc21`, the Potency entry is “inactive”. Consider `Cc1ccc(CS(=O)(=O)c2ncc(Cl)c(C(=O)Nc3nc4ccc(C)cc4s3)n2)cc1`, for which the Potency is 22.4 µM (active). As to `Cc1ccc(/C=C2\CCC3=C2OC(N)=C(C#N)C3c2ccc(C)cc2)cc1` (stereo not drawn), the Potency result was “inactive”. Regarding `Nc1cccc2c1C(=O)N(C(=O)/C=C/c1ccc(F)cc1)C2=O`, the Potency entry was “inactive”. As to `CC(=O)Nc1ccc(S(=O)(=O)[N-]c2nc3ccccc3nc2-[n+]2ccc(NC(=O)c3ccccc3)cc2)cc1`, the Potency result is “inactive”.

Regarding `O=C(O)c1cccc(N2C(=O)c3cccc4c(Cl)ccc(c34)C2=O)c1`, the Potency result was “inactive”. For `COc1ccc2nc(N3CCCC(O)C3)c(C#N)cc2c1` (stereo not drawn), the Potency result was “inactive”. Turning to `CC(C)(C)C(=O)Nc1ccc2nc(SCc3ccccc3)sc2c1`, the Potency was 31.6 µM (active). Take `CN1C(=O)/C(=C\c2ccc(N(C)C)cc2)OC1=S`: the Potency result is “inactive”. `CC(=O)NC(=Nc1ccc(C)cc1Cl)Nc1nc(C)cc(C)n1`: the Potency entry was “inactive”.

Regarding `CCOCCCNC(=O)c1ccc2nc(-c3ccc(OC)c(OC)c3)c(-c3ccc(OC)c(OC)c3)nc2c1`, the Potency entry is “inactive”.

`COc1ccc(NS(=O)(=O)c2cc(NC(=O)c3cc(=O)c4ccccc4o3)ccc2OC)cc1`: the Potency entry was “inactive”. For `CCOc1cccc(C2c3c(-c4cc(C)ccc4O)n[nH]c3C(=O)N2Cc2ccco2)c1` (stereo not drawn), the Potency is 39.8 µM (active). Turning to `CC1=CC2=NC(=O)/C(=C/c3coc4ccc(Cl)cc4c3=O)C(=N)N2O1`, the Potency entry is “inactive”.

With `Oc1c(Cl)cc(Cl)cc1/C=N/c1nc[nH]n1`, the Potency result is “inactive”. `COC(=O)C(C)N=C(S)N1CCN(c2c(F)cc3c(=O)c(C(=O)O)cn(C4CC4)c3c2OC)CC1C` (stereo not drawn): the Potency result is “inactive”. In the case of `O=C(COC(=O)Cn1cnc2ccccc2c1=O)NCc1ccccc1Cl` it was “inactive”; in that of `COc1ccc(C(=O)N2C(=O)c3ccc(N)cc3C2=O)cc1`, “inactive”; in that of `O=C(COc1ccc(Cl)cc1)N(Cc1cccs1)C1CCS(=O)(=O)C1` (stereo not drawn), “inactive”. The figure for `O=C(Nc1cccc(-c2nc3ncccc3o2)c1)c1sc2ccccc2c1Cl` is 17.8 µM (active). The figure for `CCCCCc1c(-c2ccc(OC)cc2)ncn1CCc1ccccc1OC` is 31.6 µM (active). As to `COc1ccc(C(=O)NCCOc2ccccc2Cl)c(OC)c1OC`, the Potency entry was “inactive”.

For `COc1cc([N+](=O)[O-])cc(/C=C2/SC(=S)N(Cc3ccccc3)C2=O)c1O`, the Potency is 20 µM (active). As for `COc1ccc(OC)c(NC(=O)CSc2c3c(nc4ccccc24)CCCC3)c1`, the Potency was 39.8 µM (active). Turning to `Fc1ccc(CN2CCN(c3ncccn3)CC2)c(F)c1`, the Potency result is “inactive”. In the case of `CNC[C@@H](CC1CCCCC1)NC[C@H](CC(C)C)NCCc1cccc(C(F)(F)F)c1` it was 15.8 µM (active); in that of `COc1cc(CCN=Cc2cc(Cl)cc(Cl)c2O)c([N+](=O)[O-])cc1OC`, “inactive”. `N#C/C(=C\c1c(Oc2ccc(Cl)cc2)nc2ccccn2c1=O)C(=O)NC1CCS(=O)(=O)C1` (stereo not drawn): the Potency entry was “inactive”. Take `CCOc1ccc(NC(=O)c2cc3ccccc3cc2O)cc1`: the Potency result is “inactive”. Consider `CCCCc1c(-c2cccc(Br)c2)ncn1CCc1ccccc1OC`, for which the Potency was 28.2 µM (active). For the molecule `Cc1ccc(S(=O)(=O)[N-]c2nc3ccccc3nc2-[n+]2ccn(Cc3ccccc3)c2)cc1`, the Potency entry was “inactive”. Turning to `O=C1CCCC(O)=C1C1C2=C(CCCC2=O)OC2=C1C(=O)CCC2`, the Potency result was “inactive”. Regarding `COc1ccc(-c2cc(C(=O)Nc3ccc(S(=O)(=O)Nc4onc(C)c4C)cc3)c3ccccc3n2)cc1`, the Potency entry was “inactive”. As for `Cc1[nH]n(-c2ccccc2)c(=O)c1N=Nc1c(O)cc(S(=O)(=O)N(C)C)c2ccccc12`, the Potency is 4.47 µM (active).

As to `COc1ccc(-c2nc(CCl)cs2)cc1OC`, the Potency entry is “inactive”. Turning to `CCc1sc(NC(=O)CN2CCC(C(N)=O)CC2)nc1-c1ccccc1`, the Potency result is “inactive”. Take `O=C(N/N=C/c1ccc(N2CCOCC2)cc1)c1ccccc1OCCOc1ccccc1`: the Potency entry is “inactive”. As for `COc1ccc(/C=C/C(=O)N(C)c2ccccc2C(=O)O)cc1`, the Potency result was “inactive”. As for `Cn1c(N)c(C(=O)CN2CCc3ccccc3C2)c(=O)n(C)c1=O`, the Potency entry is “inactive”. Regarding `O=c1cc(CN2CCN(Cc3ccccc3)CC2)c2ccc(O)c(O)c2o1`, the Potency result was “inactive”. Consider `Cc1ccc(O)c(-c2cc(-c3ccccc3[N+](=O)[O-])[nH]n2)c1`, for which the Potency is 8.91 µM (active). In the case of `COc1ccc(/C=N/N2C(C)CCCC2C)cc1OC` (stereo not drawn), the Potency result is “inactive”.

For `Cc1ccc(N2C(=O)/C(=C/Nn3cnnc3)c3ccccc3C2=O)cc1`, the Potency result was “inactive”. Turning to `CC(C)N(C(=O)CS(=O)(=O)c1ccc(Cl)c(Cl)c1)C(C)C`, the Potency result is “inactive”.

For `COc1ccc(Br)cc1CN(C)CC(=O)NCc1ccc(F)cc1`, the Potency result was “inactive”. The figure for `CCCC(=O)OCCNc1cc(Sc2nccn2C)c2nonc2c1[N+](=O)[O-]` is 39.8 µM (active); for `O=C(O)CSc1nnc(-c2cccc(S(=O)(=O)N3CCOCC3)c2)n1-c1ccc(F)cc1` it is “inactive”.

Take `NC(=O)CC(NC(=O)Cc1ccc(Br)cc1)c1ccc(NC2CC3CCC2C3)c([N+](=O)[O-])c1` (stereo not drawn): the Potency was 25.1 µM (active).

Regarding `CCOc1ccc2c(c1)/C(=C(\C(Cl)=C(Cl)Cl)[N+](=O)[O-])N2`, the Potency result is “inactive”. Regarding `O=C(C[C@H]1C[C@H](C(=O)N2CCOCC2)[C@@]2(CCC3CCCC3)c3[nH]c4ccc(Cl)cc4c3CCN2C1=O)NCCCn1ccnc1`, the Potency is 28.2 µM (active).

For the molecule `CC(C)(C)c1ccc(C2Sc3ccccc3NC3=C2C(=O)c2ccccc23)cc1` (stereo not drawn), the Potency is 39.8 µM (active).

With `Cc1cc(Sc2ccc([N+](=O)[O-])cn2)ccc1Br`, the Potency result was “inactive”. With `Cc1cc(C)c2nc3nc(C)c(C)cc3c(N)c2c1`, the Potency entry was “inactive”.

As for `COCCNC(=O)Nc1ccc2nc(-c3ccco3)c(-c3ccco3)nc2c1`, the Potency entry is “inactive”.

With `CCOc1nc(Nc2ccc([N+](=O)[O-])cc2)nc(NC(C)(C)C)n1`, the Potency entry was “inactive”. `CNC(=O)COC(=O)c1c2c(nc3ccccc13)CCC2`: the Potency result was “inactive”. As to `CS(=O)(=O)c1ccc(C(=O)NNC(=O)c2ccccc2-n2cccc2)cc1`, the Potency result was “inactive”. Take `Cn1cnc([N+](=O)[O-])c1S(=O)(=O)Oc1ccc(Cl)cc1`: the Potency is 31.6 µM (active). For the molecule `CCOc1ccc(CCNC(=O)CSCc2ccc(C)cc2)cc1OCC`, the Potency result was “inactive”.

Take `Cc1c(O)ccc2c(CN3CCN(CCO)CC3)cc(=O)oc12`: the Potency entry was “inactive”. Turning to `COc1cccc(S(=O)(=O)N(C)C[C@@H]2OCc3cnnn3CCCC(=O)N([C@@H](C)CO)C[C@H]2C)c1`, the Potency result was “inactive”.

(Values after ChEMBL document CHEMBL1201862, “PubChem BioAssay data set” (2004).)
